DAX1 inh-1: NR0B1 (DAX1) inhibition; P51843; HEK293 Gal4-DAX1 luciferase reporter, luminescence; inhibition, % at 6.75 µM; 340,000 tested, 0.99% active; AID 504766;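 active = inhibition above the mean over all tested compounds plus 3 SD, cut at about 4.2% in these data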;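 also: 0% = DAX1-transfected cells with DMSO and 100% = empty-vector control cells with DMSO; inhibition shows as a rise in luminescence from relieved DAX1 repression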
Target sequence (P51843 207-470 limits assumed): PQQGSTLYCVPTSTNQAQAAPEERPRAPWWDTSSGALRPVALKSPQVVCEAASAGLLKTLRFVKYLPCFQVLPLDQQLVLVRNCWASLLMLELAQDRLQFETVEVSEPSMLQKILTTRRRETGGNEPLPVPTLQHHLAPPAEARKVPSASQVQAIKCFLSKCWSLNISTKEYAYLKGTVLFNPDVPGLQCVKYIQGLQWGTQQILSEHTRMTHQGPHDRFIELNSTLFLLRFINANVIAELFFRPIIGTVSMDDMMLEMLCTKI
hgDAF12 agonist: activates the H. glycines DAF-12 receptor ligand-binding domain | HEK293 GAL4-hgDAF12 UAS-luciferase reporter, agonist luminescence; normalized to butyrate control | activation, % at 6.8 µM | 370,000 tested, 1.8% active | AID 687014;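 active = activation above a cutoff set at the mean of all screened compounds plus 3 SD, cut at about 10% in these data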;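 also: 0% = DMSO wells and 100% = sodium butyrate wells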
hcDAF-12 act: H. contortus DAF-12 activation, primary screen; HEK293 hcDAF-12 lit1-tk-luc reporter, luminescence; 0% DMSO, 100% Δ7-dafachronic acid; activation, % at 6.8 µM; 370,000 tested, 1.4% active;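 active = activation above the mean of all tested compounds plus 3 SD, cut at about 5.5% in these data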;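 also: 100% = response to 3 µM Δ7-dafachronic acid high control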
ssDAF12 agonist: activates DAF-12 receptor from parasite S. stercoralis; HEK293 ssDAF-12/GRIP1 lit1-tk-luc reporter, luminescence; % of 3 µM dafachronic acid response; activation, % at 6.8 µM; 370,000 tested, 1% active; AID 652126;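 active = activation above the mean over all tested compounds plus 3 SD, cut at about 0.9% in these data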;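 also: 0% = DMSO-only wells and 100% = 3 µM delta7-dafachronic acid wells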
GAA850 FXN act: activators of GAA850 frataxin (FXN) promoter; HEK293 lucGAA850 FXN promoter luciferase reporter, 24 h; percent of 10 µM SAHA response; activation, % at 6 µM; 360,000 tested, 0.56% active;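 active = activation above the average of all compounds screened plus 3 SD, cutoff fixed separately per campaign, cut at about 7.5% in these data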;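 also: 0% = DMSO wells and 100% = 10 µM SAHA wells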
DAX1 inh-2: DAX1 (NR0B1) inhibition, primary screen | inhibition, % at 6.8 µM | AID 652010 | 370,000 tested, 1.1% active | HEK293T StAR-luciferase reporter, SF-1/DAX-1 repression relief;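 active = inhibition above the mean over all tested compounds plus 3 SD, cut at about 3.6% in these data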;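 also: 0% = DAX-1 cells with DMSO and 100% = cells lacking DAX-1 with DMSO; higher inhibition means more luminescence from relief of DAX-1 repression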
DAX1 inh confirm: confirmation of human DAX1 (NR0B1) inhibitors; shares compounds with DAX1 inh-2; HEK293T StAR-promoter luciferase reporter, SF-1/DAX-1 repression; inhibition, % at 6.8 µM; 2,400 tested, 87% active;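 active = inhibition above the average of every tested compound plus 3 SD, cut at about 3.8% in these data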;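 also: 0% = DAX-1 cells with DMSO and 100% = no DAX-1 control cells with DMSO; active compounds raise luminescence by relieving repression of the StAR reporter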
SF1 mutant ctr: counter-screen for DAX1 inhibitors: nonselective inhibitors with SF-1 AF2 mutant | 2,400 tested, 78% active | inhibition, % at 6.8 µM | HEK293 StAR-luciferase, luminescence | shares compounds with DAX1 inh-2;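 active = inhibition above the mean of all tested compounds plus 3 SD, cut at about 3% in these data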;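 also: 0% = DAX-1 transfected cells with DMSO and 100% = cells without DAX-1 with DMSO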
LXRb hcDAF ctr: LXR-beta agonism as hcDAF-12 counter-screen | shares compounds with hcDAF-12 act | HEK293 Gal4-LXR tk-luc reporter, luminescence, 24 h; normalized: DMSO 0%, positive control 100% | activation, % at 6.8 µM | 3,400 tested, under 10 active | AID 743027;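 active = mean percent activation of the reporter above a cutoff set as the average over tested compounds plus their standard deviation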
Target sequence (P55055 whole entry, looked up, the tested form may be a part): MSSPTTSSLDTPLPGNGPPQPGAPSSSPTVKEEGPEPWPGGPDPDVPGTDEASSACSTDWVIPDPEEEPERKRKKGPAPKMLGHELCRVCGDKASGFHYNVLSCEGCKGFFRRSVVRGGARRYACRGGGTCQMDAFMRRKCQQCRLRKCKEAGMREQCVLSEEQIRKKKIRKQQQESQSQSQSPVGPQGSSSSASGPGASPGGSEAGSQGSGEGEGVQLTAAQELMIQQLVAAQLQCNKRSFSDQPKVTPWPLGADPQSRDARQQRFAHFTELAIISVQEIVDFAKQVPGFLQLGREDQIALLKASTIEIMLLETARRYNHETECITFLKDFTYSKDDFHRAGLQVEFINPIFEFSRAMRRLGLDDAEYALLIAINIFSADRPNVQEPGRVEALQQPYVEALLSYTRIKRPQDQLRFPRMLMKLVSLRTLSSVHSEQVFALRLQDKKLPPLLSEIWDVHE
hcDAF12 ag: confirmation of H. contortus DAF-12 agonists; shares compounds with hcDAF-12 act; HEK293 hcDAF-12 lit1-tk-luc reporter, luminescence; % of Δ7-dafachronic acid response; activation, % at 6.8 µM; 3,400 tested, 61% active;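 active = mean activation across triplicate tests above the threshold derived from the earlier primary screen, cut at about 5.5% in these data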;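 also: 0% = DMSO only wells and 100% = 3 µM Δ7-dafachronic acid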
Active calls of the source: *; / = not tested or not shown. Shown are actives, neighbours in structure and some others; about 4.5% of the full set was active somewhere.

SMILES | DAX1 inh-1 | hgDAF12 agonist | hcDAF-12 act | ssDAF12 agonist | GAA850 FXN act | DAX1 inh-2 | DAX1 inh confirm | SF1 mutant ctr | LXRb hcDAF ctr | hcDAF12 ag
CC(C)c1nnc(NC(=O)c2cccc(-n3cnnn3)c2)s1 | -1 | -2 | -2 | -2 | 1 | 1 | / | / | / | /
CCCCNC(=O)C[C@H]1C[C@@]2(C(=O)OC)C(=C[C@H](COCc3ccccc3)O[C@@H]2C)N(Cc2ccc3c(c2)OCO3)C1=O | / | 1 | -1 | -2 | / | -1 | / | / | / | /
CCOc1ccc(OCc2cccc(C(=O)O)c2)cc1 | -6 | 11* | 8.8* | 1.0* | -2 | 6.6* | 15* | 7.9* | 2 | 15*
Cc1nn(CCC(=O)NNC(=O)Nc2ccccc2)c(C)c1[N+](=O)[O-] | / | 0 | -1 | -2 | / | -1 | / | / | / | /
O=C(CCN1C(=O)NC2(CCCC2)C1=O)Nc1ccc(-c2nc3ccccc3s2)cc1 | -1 | 13* | 7.7* | 1.0* | -1 | 5.8* | 13* | 5.8* | 1 | 7.6*
COc1ccc(-n2nc3cc(C)c(N)c(Br)c3n2)cc1 | 3 | 14* | 20* | 3.2* | 7 | 5.2* | 10* | 4.8* | 2 | 17*
O=C(COC(=O)c1ccccc1O)Nc1ccc2ccccc2c1 | -1 | 0 | 3 | -1 | 3 | 0 | / | / | / | /
C(=Cc1c[nH]c2ccccc12)c1nccc2ccccc12 | -2 | 23* | 24* | 4.1* | 2 | 15* | 14* | 7.1* | 2 | 18*
COc1ccc(-c2cc3ccccc3c(=O)o2)cc1 | / | 25* | 12* | 2.2* | / | 7.7* | 13* | 6.6* | 2 | 11*
CCCCOc1ccc(C(=O)Nc2cccc(C)n2)cc1 | -1 | 8 | 1 | -1 | 3 | 1 | / | / | / | /
Nc1nn(-c2cccc(F)n2)cc1-c1ccc(Cl)cc1 | 0 | 18* | 11* | 1.4* | 4 | 5.9* | 13* | 5.3* | 2 | 9.8*
Cc1nnc(C)n1/N=C/c1ccccn1 | 1 | 2 | 1 | -1 | 1 | 0 | / | / | / | /
CCOC(=O)c1cc(-c2cccc(O)c2)oc1C | / | 14* | 9.8* | 3.3* | / | 6.2* | 3.8* | 3.2* | 1 | 13*
Nc1nc(-c2ccccc2)c(C(=O)Nc2ccccc2)s1 | 3 | 1 | -1 | -1 | 1 | -1 | / | / | / | /
O=C1NN(c2ccccc2)C(=O)/C1=C/c1coc2ccccc2c1=O | 2 | 13* | 17* | 1.7* | 7 | 4.8* | 3 | 1 | 0 | 5
O=C(Nc1ccc2c(c1)OCCO2)Nc1ccc2c(c1)OCO2 | -1 | 22* | 9.2* | 3.1* | 0 | 5.4* | 14* | 6.7* | 2 | 9.1*
Cc1nc(NC(=O)c2cc3c(s2)CCCCC3)sc1C(=O)N(C)C | 0 | 7 | 0 | -1 | 4 | 1 | / | / | / | /
Fc1ccc(/C=N/NC2=Nc3cccc4cccc2c34)cc1 | 3 | 22* | 15* | 2.2* | 5 | 5.2* | 10* | 8.4* | 1 | 11*
Cc1cc2nc(-c3cccc(Cl)c3)c(CC3CCCCC3)n2c(C)c1Br | / | 3 | 3 | 0 | / | 2 | / | / | / | /
Cc1ccc(N/C=C/C(=O)c2cccs2)cc1 | -4 | 22* | 10* | 1.4* | -2 | 8.3* | 6.3* | 2 | 2 | 14*
Brc1ccc(-c2nn3c(-c4ccccc4)nnc3s2)cc1 | / | -2 | -3 | -1 | / | 0 | / | / | / | /
Nc1nc(-c2ccccc2)nc2sc3c(c12)CCCC3 | 2 | 18* | 21* | 3.0* | 7 | 8.3* | 17* | 6.5* | 2 | 17*
CSc1nnc(CCCCCNC(=O)OC(C)(C)C)o1 | -1 | 2 | -1 | 0 | 0 | 0 | / | / | / | /
N#Cc1cccc(NCC(=O)Nc2ccc3c(c2)OCCO3)c1 | 1 | 13* | 7.8* | 1.4* | 6 | 5.2* | 11* | 4.1* | 2 | 7.6*
COc1ccc(-n2ncc3c(NCC(C)C)ncnc32)cc1 | 0 | 11* | 9.8* | 1 | 0 | 5.0* | 13* | 4.1* | 2 | 5.7*
SMILES | DAX1 inh-1 | hgDAF12 agonist | hcDAF-12 act | ssDAF12 agonist | GAA850 FXN act | DAX1 inh-2 | DAX1 inh confirm | SF1 mutant ctr | LXRb hcDAF ctr | hcDAF12 ag
O=C(Nc1nc2ccccc2[nH]1)c1ccc(Br)o1 | 2 | 17* | 11* | 1.4* | 0 | 6.0* | 7.9* | 5.2* | 1 | 7.4*
O=[N+]([O-])c1ccccc1N/N=C\c1ccccc1Cl | 2 | 2 | 0 | -1 | 4 | 1 | / | / | / | /
Cn1c(CNC(=O)c2ccc(F)cc2)nc2ccccc21 | 1 | 1 | 0 | 0 | -1 | 0 | / | / | / | /
N/C(=N\OC(=O)COc1ccccc1Cl)c1ccccn1 | 0 | 10 | 6.9* | 1.1* | 6 | 5.9* | 12* | 8.5* | 1 | 8.0*
O=C(Cc1ccccc1F)Nc1nnc(-c2cccnc2)s1 | / | 2 | 1 | -1 | / | 2 | / | / | / | /
O=S1(=O)c2c(cccc2N2CCSCC2)Oc2ccccc2CN1Cc1cn(Cc2ccc(Cl)cc2)nn1 | / | -4 | -2 | -1 | / | -3 | / | / | / | /
CCCn1c(C)cc(C(=O)COC(=O)c2nccnc2N)c1C | 0 | 13* | 7.4* | 1.3* | 0 | 5.7* | 15* | 5.6* | 1 | 5.9*
COC(=O)[C@]12C[C@H](CC(=O)N3CCCC3)C(=O)N(CCC3=CCCCC3)C1=C[C@H](COCc1ccccc1)O[C@@H]2C | / | -1 | -2 | -1 | / | -1 | / | / | / | /
Fc1ccc(-c2ncc3ccccn23)cc1 | 0 | 5 | 2 | -1 | 0 | 0 | / | / | / | /
Cc1ccc(OCCN(C)C(=O)C2CCC(=O)N(CCCN3CCCC3=O)C2)cc1 (stereo not given) | -1 | 3 | 0 | -1 | 0 | 0 | / | / | / | /
COC(=O)c1ccc(-c2nc(-c3cccs3)no2)cc1 | 1 | 14* | 6.8* | 1.8* | -2 | 6.8* | 3 | -2 | 1 | 4

Screens (PubChem)
